Values joined by “and” are separate entries in the source; they are usually repeats but may differ in a detail not shown here. Equal values may be shown once. Records with an inconclusive call do not appear. A call without a number means that no potency is given here. Values without a mark were called inactive. Active and inactive are the calls of the source. The call rests on the fitted dose curve; in most records, active means well fitted cell-killing curve with a large enough effect in the repeat runs; inconclusive means weak or mixed curves, or effect the other way; inactive means flat fitted curve, though single readings scatter.
What was measured:
[1] = cAMP Responsive Elements (CRE) small molecule antagonists, cell-based qHTS assay: qHTS cell viability counter screen (AID 2060913); further: nearly all actives have a fitted effect of over 40% in size
Procedure, shortened: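 CRE-bla HEK293T cells (2,000/well, 18 h) given compound plus NKH477 0.25 uM final for 3 h at 37C; viability counter-screen by CellTiter-Glo luminescence in same wells after 30 min.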

[2] = cAMP Responsive Elements (CRE) small molecule agonists, cell-based qHTS assay: qHTS cell viability counter screen (AID 2060914); further: nearly all actives have a fitted effect of over 50% in size
Procedure, shortened: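 Cytotoxicity was measured as ATP luminescence (CellTiter-Glo, 30 min at room temperature) in the same wells as the CRE-bla FRET read-out. HEK293T CRE-bla cells had 3 h compound exposure at 37C/5% CO2.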
Potency means the concentration at half of the fitted maximal effect.

Row | Structure (SMILES) | Potency [1] | Potency [2] | viability change, negative = cytotoxic [1] | activity change, negative = cytotoxicity [2]
1 | [N-]=[N+]=CC(=O)OC[C@H](N)C(=O)O | inactive | inactive |  | 
2 | COC(=O)C(Br)CBr (stereo unspecified) | inactive | inactive |  | 
3 | CCOP(=S)(OCC)Oc1ccc([N+](=O)[O-])cc1 | inactive | inactive |  | 
4 | CO[C@@H]1[C@H](OC(=O)NC(=O)CCl)CC[C@]2(CO2)[C@H]1[C@@]1(C)O[C@@H]1CC=C(C)C |  |  | 9.39% [at 18.9 µM] | 13.5% [at 18.9 µM]
5 | O=[N+]([O-])c1ccc(Nc2ccccc2)cc1 | inactive | inactive |  | 
6 | CN1CCc2cc3c(cc2C1O)OCO3 (stereo unspecified) | inactive | inactive |  | 
7 | c1ccc2c(c1)Nc1ccccc1S2 | inactive | inactive |  | 
8 | CC(C)OC(=O)Nc1cccc(Cl)c1 | inactive | inactive |  | 
9 | CC(Cl)CCl (stereo unspecified) | inactive | inactive |  | 
10 | Nc1cc(Cl)cc(Cl)c1 | inactive | inactive |  | 
11 | CC(C)C1(C)N=C(c2ncccc2C(=O)O)NC1=O (stereo unspecified) | inactive | inactive |  | 
12 | C=CCN1CC[C@]23CCCC[C@H]2[C@H]1Cc1ccc(O)cc13 | inactive | inactive |  | 
13 | COC1=CC(=O)O[C@@H](/C=C/c2ccccc2)C1 | inactive | inactive |  | 
14 | CC(C)(C)C(O)(CCc1ccc(Cl)cc1)Cn1cncn1 (stereo unspecified) | inactive | inactive |  | 
15 | CC(=O)[O-].CC(=O)[O-].O.O.O.[Pb+2] | inactive | inactive |  | 
16 | c1cc(OCC2CO2)ccc1Cc1ccc(OCC2CO2)cc1 (stereo unspecified) | inactive | inactive |  | 
17 | CC/C(=N\OC/C=C/Cl)C1=C(O)CC(C2CCOCC2)CC1=O (stereo unspecified) | inactive | inactive |  | 
18 | c1ccc(CN2CCNCC2)cc1 | inactive | inactive |  | 
19 | CCCCCCCCCCCCCCCC[N+](C)(C)C | 54.5 µM (active) | 29.5 µM (active) and 61.1 µM (active) and 26.6 µM (active) |  | 
20 | COCC(C)N(C(=O)CCl)c1c(C)csc1C (stereo unspecified) | inactive | inactive |  | 
21 | CCC[CH2][Sn]([Cl])([Cl])[CH2]CCC | 17.4 µM (active) and 18 µM (active) | 31 µM (active) and 30.6 µM (active) |  | 
22 | CC(C)=CC1C(C(=O)OCN2C(=O)C3=C(CCCC3)C2=O)C1(C)C (stereo unspecified) | inactive | inactive |  | 
23 | COC(C)(C)CCC[C@H](C)C/C=C/C(C)=C/C(=O)OC(C)C | inactive | inactive |  | 
24 | NCCOS(=O)(=O)O | inactive | inactive |  | 

Row | Structure (SMILES) | Potency [1] | Potency [2] | viability change, negative = cytotoxic [1] | activity change, negative = cytotoxicity [2]
25 | C/C(=N\NC(=O)Nc1cc(F)cc(F)c1)c1ncccc1C(=O)O | inactive | inactive |  | 
26 | Cc1ccc2c(c1)C1CN(C)CCC1N2 (stereo unspecified) |  |  | -0.367% [at 18.9 µM] | -0.524% [at 18.9 µM]
27 | Cc1nnc2n1-c1sc(CCC(=O)N3CCOCC3)cc1C(c1ccccc1Cl)=NC2 | inactive | inactive |  | 
28 | C[N+]1(CCF)[C@@H]2CC[C@H]1CC(OC(=O)C(O)(c1ccccc1)c1ccccc1)C2 (stereo partly specified) | inactive | inactive |  | 
29 | COP(=S)(OC)Oc1ccc(SC)c(C)c1 | inactive | inactive |  | 
30 | NNCc1ccccc1 | inactive | inactive |  | 
31 | CCCSP(=S)(OCC)Oc1ccc(Cl)cc1Cl (stereo unspecified) | inactive | inactive |  | 
32 | CC(=O)[C@H]1CC[C@H]2[C@@H]3CC[C@H]4C[C@](C)(O)CC[C@]4(C)[C@H]3CC[C@]12C | inactive | inactive |  | 
33 | Cc1cnc[nH]1 | inactive | inactive |  | 
34 | CC(C)=CC1C(C(=O)OCc2cccc(Oc3ccccc3)c2)C1(C)C (stereo unspecified) | inactive | inactive |  | 
35 | COC(C)(C)CCCC(C)C/C=C/C(C)=C/C(=O)OC(C)C (stereo unspecified) | inactive | inactive |  | 
36 | Oc1ccc(Cl)c(Cl)c1Cl | inactive | inactive |  | 
37 | CCOS(C)(=O)=O | inactive | inactive |  | 
38 | Nc1ccncc1 | inactive | inactive |  | 
39 | CC(CCc1ccccc1)NC(C)C(O)c1ccc(O)cc1 (stereo unspecified) | inactive | inactive |  | 
40 | CN(C)[C@@H]1C(=O)C(C(N)=O)=C(O)[C@@]2(O)C(=O)C3=C(O)c4c(O)cccc4[C@@](C)(O)[C@H]3C[C@@H]12 | inactive | inactive |  | 
41 | CCCN(CCC)c1c([N+](=O)[O-])cc(C(F)(F)F)cc1[N+](=O)[O-] | inactive | inactive |  | 
42 | CCS(=O)(=O)CCSP(=O)(OC)OC | inactive | inactive |  | 
43 | CN(C)C(=O)Cl | inactive | inactive |  | 
44 | C=CCOC(C)=O | inactive | inactive |  | 
45 | CC(N)=S | inactive | inactive |  | 
46 | FC(F)(F)c1cccc(C2=CCN(CCc3ccc4ccccc4c3)CC2)c1 | inactive | inactive |  | 
47 | O=NN(c1ccccc1)c1ccccc1 | inactive | inactive |  | 
48 | S=C(SSC(=S)N1CCCCC1)N1CCCCC1 | inactive | inactive |  | 

Reference: PubChem BioAssay (Tox21)
